The values that follow come from PubChem BioAssay AID1851 (National Center for Advancing Translational Sciences (NCATS), 2009).

In all, about 16,000 compounds went through this assay and about 5,700 (36%) were called active. Another 24% or so got no clear call; they are omitted. This is one part of the list. Unmarked numbers belong to inactive results. Calls follow the shape of the dose curve; as a rule, active = well fitted curve in the direction sought with a large enough effect; inconclusive = small, poorly fitted or top-dose-only effect, or effect the other way; inactive = no such curve, though single readings can be large or run the other way.
% is scaled to controls: 0 for no effect and ±100 for the full control effect.

For the experiment, the target named is Cytochrome P450 1A2 (Homo sapiens) (UniProt P05177). Nature of the experiment: Cytochrome panel assay with activity outcomes. Conditions: recombinant CYP, pro-luciferin dealkylation, luminescence, p450-cyp1a2; series mostly up to 57.1 µM; activity, negative = inhibition: at the top concentration.
Cytochrome P450 1A2 (Homo sapiens), sequence (P05177 whole entry, looked up): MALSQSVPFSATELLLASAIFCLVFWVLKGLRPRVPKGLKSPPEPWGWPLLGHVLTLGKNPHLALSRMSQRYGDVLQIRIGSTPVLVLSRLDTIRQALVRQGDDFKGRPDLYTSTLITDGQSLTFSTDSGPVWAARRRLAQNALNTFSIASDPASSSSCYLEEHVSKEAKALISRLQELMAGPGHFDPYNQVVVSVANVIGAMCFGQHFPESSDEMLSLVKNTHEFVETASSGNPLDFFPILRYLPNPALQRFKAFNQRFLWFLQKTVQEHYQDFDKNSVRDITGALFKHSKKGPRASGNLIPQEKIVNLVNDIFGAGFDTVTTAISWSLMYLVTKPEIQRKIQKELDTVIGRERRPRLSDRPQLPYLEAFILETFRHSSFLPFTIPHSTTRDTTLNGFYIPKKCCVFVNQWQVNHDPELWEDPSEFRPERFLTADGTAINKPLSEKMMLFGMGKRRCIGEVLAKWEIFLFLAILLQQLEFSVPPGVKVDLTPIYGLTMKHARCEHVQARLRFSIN
As usually defined, the AC50 is the concentration at which the activity in the assay is half-maximal. Turning to `COc1ccc(Oc2ncc3nc(-c4cc(F)cc(F)c4)c(=O)n(C)c3n2)cc1`, the AC50 was 3.16 µM (active). As for `COc1cccc(-c2cncnc2NCCc2c[nH]c3ccc(OC)cc23)c1`, the half-maximal activity concentration (AC50) is 2 µM (active). Regarding `CCc1nnc(NC(=O)CCC(=O)N2CCN(c3ccccn3)CC2)s1`, the “activity, negative = inhibition” value was 4.36%. With `O=C(Nc1ccnc(-c2cccnc2)n1)c1cccc(Cl)c1Cl`, the concentration at half-maximal activity (AC50) was 0.562 µM (active). Still for that read-out and setting: the same measure for `Oc1[nH]c2ccccc2c1/C=N/c1nccs1`: 0.251 µM (active). Turning to `O=C1[C@H]2[C@H]3[C@H](O)[C@H](O)C/C(=N/OCc4ccccc4)[C@H]3CC[C@@H]2C(=O)N1Cc1ccc2c(c1)OCO2`, the activity, negative = inhibition is -4.06% [at 11.4 µM].

As to `CN(CCOc1ccc(C[C@H](Nc2ccccc2C(=O)c2ccccc2)C(=O)O)cc1)c1ccccn1`, the “activity, negative = inhibition” value was -13.8%. As to `Cc1noc(C)c1-c1cc(NC2CC2)ncn1`, the half-maximal activity concentration (AC50) was 0.316 µM (active). Take `CCC(C)NCc1ccc(C(=O)OC)o1` (centres undefined): the “activity, negative = inhibition” value was -12.7%.

As to `O=C1CSC(c2ccccn2)N1c1ccc(Cl)c(Cl)c1` (centres undefined), the AC50 is 10 µM (active). Regarding `Cc1oc(-c2ccccc2F)nc1CS(=O)(=O)CC(=O)NCCCN(C)C1CCCCC1`, the “activity, negative = inhibition” value is -6.41%.

As for `CCC(C)NC(=O)C1CCCN(C(=O)NC2CCCCC2)C1` (centres undefined), the “activity, negative = inhibition” value is -4.85%. On to `CCCc1cc(=O)oc2c(CN3CCOCC3)c(O)ccc12`, for which the AC50 is 14.1 µM (active). Turning to `CCN(CC)S(=O)(=O)c1ccc(C(=O)NC2=C(C(=O)OC)SCC2)cc1`, the AC50 is 12.6 µM (active). Take `N#Cc1c(NC(=O)C(F)(F)F)sc2c3c(=O)c4ccccc4c(=O)c=3oc3ccccc3c12`: the half-maximal activity concentration (AC50) was 1 µM (active). As to `O=C(c1cnccn1)N1CCC2(CC1)CCN(c1ncccn1)CC2`, the “activity, negative = inhibition” value was 7.52%. Take `O=C(c1ccc2c(=O)n(CC3CCCO3)c(=S)[nH]c2c1)N1CCN(c2ccccc2)CC1` (centres undefined): the “activity, negative = inhibition” value is -28.2%. With `CC(=O)N(CC(O)CN(C(C)=O)c1c(I)c(C(=O)NC[C@@H](O)CO)c(I)c(C(=O)NC[C@@H](O)CO)c1I)c1c(I)c(C(=O)NC[C@@H](O)CO)c(I)c(C(=O)NC[C@@H](O)CO)c1I`, the “activity, negative = inhibition” value was -6.09% [at 25.6 µM].

As for `C[C@@H]1O[C@H](O[C@@H]2[C@H](C)O[C@H](O[C@@H]3[C@H](C)O[C@H](O[C@H]4CC[C@]5(C)[C@@H](CC[C@@H]6[C@H]5C[C@@H](O)[C@]5(C)[C@@H](C7=CC(=O)OC7)CC[C@]65O)C4)C[C@@H]3O)C[C@@H]2O)C[C@H](O)[C@@H]1O`, the “activity, negative = inhibition” value was 2.93% [at 25.6 µM]. Turning to `CNC(=O)c1sc(SC)cc1-c1ccc(Cl)cc1`, the concentration at half-maximal activity (AC50) was 0.355 µM (active). On the same count and under the same terms, the same measure for `CN(C)Cc1ccccc1-c1nccc(Nc2ccc(F)cc2)n1`: 3.16 µM (active).

Turning to `C[C@@H]1/C=C\CC(=O)OC[C@H]2O[C@@H](C=C[C@@H]2O)[C@H](C)/C=C\CC(=O)OC[C@H]2O[C@H]1C=C[C@@H]2O`, the activity, negative = inhibition is 7.11% [at 11.4 µM].

Consider `C#CCCCO/N=C1/[C@H]2O[C@@H]2[C@@H](O)[C@H]2[C@H]1CCn1c(=O)n(C)c(=O)n12`, for which the activity, negative = inhibition is -0.0514% [at 11.4 µM].

On to `CCON=C1C(C)(C)C(C)(C)C(C)(C)C1(C)C`, for which the activity, negative = inhibition was -12% [at 11.4 µM]. Turning to `Cc1ccc(NC(=O)CCC(=O)c2ccc(F)cc2)cc1Cl`, the half-maximal activity concentration (AC50) was 6.31 µM (active). Consider `O=S(=O)(c1ccccc1)c1cnn2c(C(F)(F)F)cc(-c3ccccc3)nc12`, for which the “activity, negative = inhibition” value is -26.3%. With `C#CCOCCCC(=O)O`, the activity, negative = inhibition was -1.25% [at 11.4 µM].

For the compound `COc1ccc(NC(=O)N2CCCC3(CCN(C(=O)c4ccc(OC)cc4)CC3)C2)cc1`, the “activity, negative = inhibition” value is -5.61%. On the same count and under the same terms, the same measure for `CC(C)COCC1CC2(CC(C)(c3csc(N)n3)OC2=O)C(=O)O1` (centres undefined): -11.1%. Consider `COC(=O)c1ccc(Oc2coc3cc(OCc4cnn(-c5ccccc5)c4)ccc3c2=O)cc1`, for which the “activity, negative = inhibition” value is -17.9%. Take `O=C(C/C=N/OCc1ccc(F)cc1Cl)c1cnc(-c2ccccc2)s1`: the half-maximal activity concentration (AC50) was 1.78 µM (active). As for `COc1ccc(Sc2ccc(NC(=O)c3ccccc3Cl)cc2C#N)cc1`, the “activity, negative = inhibition” value was -14.9%. For `O=C(Nc1ccnc(-c2cccnc2)n1)c1ccccc1Cl`, the AC50 was 0.398 µM (active). In the case of `CCOC(=O)C(C)(C)[C@H](O)C(C)C`, the activity, negative = inhibition was -1.66% [at 11.4 µM]. The same measure, in the same setting: the same measure for `CC(CC(=O)O)CC(=O)Nc1ccc(S(N)(=O)=O)cc1` (centres undefined): -2.49%. Regarding `COCCn1c(=O)c(-c2cn(C)c3ccccc23)nc2cnc(OCc3ccccc3)nc21`, the AC50 was 5.01 µM (active).

On to `O=C(C[C@@H](c1ccccc1)N1CCCCC1)c1ccccc1`, for which the AC50 is 1.26 µM (active). On to `CC(CCC(=O)O)(c1cc(Br)c(O)c(Br)c1)c1cc(Br)c(O)c(Br)c1`, for which the activity, negative = inhibition was -17.9% [at 2.29 µM].

For `Cn1c2c(c(=O)n(C)c1=O)CN(CCN1CCNCC1)CN2`, the “activity, negative = inhibition” value was -2.63%.

In the case of `O=C(CCn1c(=S)[nH]c2ccccc2c1=O)NCCCN1CCOCC1`, the “activity, negative = inhibition” value was -19.2%. With `O=C(N/N=C/c1ccncc1)c1cc2c(ccc3ccccc32)o1`, the AC50 was 0.355 µM (active). On to `CCCCC1CCC(c2nc(-c3ccccn3)no2)CC1` (centres undefined), for which the AC50 was 28.2 µM (active). `COCCNC(=O)c1ccc2c(c1)nc(C)n2-c1cc(OC)c(OC)c(OC)c1`: the “activity, negative = inhibition” value was 5.4%.

Turning to `CO[C@H]1COC(=O)CCC[C@@H](C)[C@H](OC)COC(=O)[C@@H](C)NC(=O)C/C=C\[C@@H]1C`, the activity, negative = inhibition is 3.63% [at 11.4 µM]. In the case of `N#Cc1cccc(-c2nccc(-n3ccnc3)n2)c1`, the AC50 is 0.2 µM (active). Same read-out and setting: under `CC(C)N(CCC(=O)c1ccc2ccccc2c1)Cc1ccccc1` stands 3.98 µM (active). Take `C[N+](C)(C)CCN(Cc1ccc(Cl)cc1)c1ccccn1`: the “activity, negative = inhibition” value was 0.544%. `COC(=O)Nc1nc2ccc(SC(C)C)cc2[nH]1`: the concentration at half-maximal activity (AC50) was 0.501 µM (active). Consider `O=C(NCc1cn(-c2ccccc2)nc1-c1ccccc1)c1cc([N+](=O)[O-])cc([N+](=O)[O-])c1`, for which the “activity, negative = inhibition” value is -14.5%. On to `O=S1(=O)[C@H]([C@H]2CC3c4ccccc4C2c2ccccc23)[C@@H](N2CCCCC2)[C@@H]1c1ccccc1`, for which the activity, negative = inhibition was 1.63% [at 2.29 µM]. On to `COc1ccc(C(=O)N2CCC3(CCCN(C)C3)CC2)cc1`, for which the “activity, negative = inhibition” value was 1.94%.

For `CCN1CCC[C@H]1CNC(=O)c1cc(S(N)(=O)=O)ccc1OC`, the “activity, negative = inhibition” value is -10.5% [at 25.6 µM]. Same read-out and setting: under `CCC(C)[C@H](NC(=O)NC1CCN(Cc2ccccc2)CC1)C(=O)OC` (some centres undefined) stands -12.2%.

Turning to `C[C@@H](N=C(N)N)C(=O)O`, the “activity, negative = inhibition” value was -4.5% [at 11.4 µM].
